Results as given in PubChem BioAssay AID651899 (Broad Institute, 2012).
Entries with a potency or affinity are not part of this list. Active and inactive are the calls of the source. No rule for the calls is given here.

Assay: HEK293 cell viability loss – plate reader, cherry-pick, cytotoxicity control, dose response (AID 651899);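 also: cells exposed to compound for 48 hours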
Settings: series mostly up to 26 µM; activity change, negative = cytotoxicity: at the top concentration

**Q.** Which “activity change, negative = cytotoxicity” value does the source give for COC(=O)C[C@@H]1CC[C@@H]2[C@H](COC[C@@H](O)CN2C(=O)Nc2cccc(F)c2)O1 here?
**A.** -4.94% (inactive)

**Q.** For COC(=O)c1c(C(=O)OC)c(-c2cccc(F)c2)n2c1CS(=O)C2 (stereo unspecified), which “activity change, negative = cytotoxicity” value is on record?
**A.** 25.7% (inactive)

**Q.** With O=C(c1ccncc1)N1CC[C@@H]2[C@H]1c1cc(Br)ccc1N[C@@H]2CO as the compound, how does the “activity change, negative = cytotoxicity” value read?
**A.** 2.88% (inactive)

**Q.** For CCC(CO)Oc1cc(NC(=O)c2cccc(F)c2)c2ncn(C(C)C)c2c1 (stereo unspecified), which “activity change, negative = cytotoxicity” value is on record?
**A.** 8.15% (inactive)

**Q.** For CC(Oc1ccc2c(-c3ccccc3)cc(=O)oc2c1)C(=O)NCc1ccccn1 (stereo unspecified), which “activity change, negative = cytotoxicity” value is on record?
**A.** -28.5% (inactive)

**Q.** For Cc1nc(-c2cccnc2)sc1C(=O)Nc1cccc(C(F)(F)F)c1, which “activity change, negative = cytotoxicity” value is on record?
**A.** -8.29% (inactive)

**Q.** With O=C(CSc1nc2c(c(=O)n1-c1ccccc1)SCC2)N1CCN(c2ccccc2)CC1 as the compound, how does the “activity change, negative = cytotoxicity” value read?
**A.** 2.08% (inactive)

**Q.** For Cc1cc(C(=O)NC2CC(C)(C)Cc3c2cnn3-c2cccc(F)c2)nn1C (stereo unspecified), which “activity change, negative = cytotoxicity” value is on record?
**A.** -25.6% (inactive)

**Q.** Which “activity change, negative = cytotoxicity” value does the source give for O=C(c1ccc(S(=O)(=O)Nc2ccccc2F)cc1)N1CCN(c2ccccc2O)CC1 here?
**A.** -14.3% (inactive)

**Q.** For C/C=C/c1ccc2c(c1)O[C@@H](CN(C)C(=O)Nc1ccc(OC)cc1)[C@@H](C)CN([C@@H](C)CO)S2(=O)=O, which “activity change, negative = cytotoxicity” value is on record?
**A.** 26.7% (inactive)

**Q.** Which “activity change, negative = cytotoxicity” value does the source give for Cc1ccc(NCc2nnc(SCC(=O)N3CCc4ccccc43)n2C)cc1 here?
**A.** -21.8% (inactive)

**Q.** With Nn1c(SCCOc2ccccc2)nnc1-c1cccnc1 as the compound, how does the “activity change, negative = cytotoxicity” value read?
**A.** 3.82% (inactive)

**Q.** For COc1ccc(CCNC(=O)c2cnc3n(c2=O)CCS3)cc1OC, which “activity change, negative = cytotoxicity” value is on record?
**A.** 14.5% (inactive)

**Q.** For Cc1cc(NC(=O)CN(C)S(=O)(=O)c2cnc[nH]2)ccc1Br, which “activity change, negative = cytotoxicity” value is on record?
**A.** -14.2% (inactive)

**Q.** With O=C(N[C@H]1CC[C@@H](CCn2cc(-c3cccnc3)nn2)O[C@@H]1CO)c1ccccc1F as the compound, how does the “activity change, negative = cytotoxicity” value read?
**A.** -2.93% (inactive)

**Q.** For COC(=O)c1c(C(=O)OC)c(-c2ccc(F)cc2)n2c1CS(=O)C2 (stereo unspecified), which “activity change, negative = cytotoxicity” value is on record?
**A.** -8.64% (inactive)

**Q.** With O=C(CSc1nc2c(c(=O)n1-c1ccccc1)SCC2)N1CCOCC1 as the compound, how does the “activity change, negative = cytotoxicity” value read?
**A.** 44% (inactive)

**Q.** With C=C(C)n1c(=O)n(Cc2ccccc2C)c2ccccc21 as the compound, how does the “activity change, negative = cytotoxicity” value read?
**A.** -13.3% (inactive)

**Q.** With COc1cc(-c2nc3ccccc3nc2-c2ccc(O)c(OC)c2)ccc1O as the compound, how does the “activity change, negative = cytotoxicity” value read?
**A.** 24.3% (inactive)

**Q.** With CCOc1ccc(C(=O)Nc2cc3c(cc2N2CCCC2)n(CC)c(=O)n3CC)cc1OCC as the compound, how does the “activity change, negative = cytotoxicity” value read?
**A.** -27.8% (inactive)

**Q.** With COc1ccc(-c2cc(NC=O)c3ncc(-c4cccc(C(=O)N(C)C)c4)n3c2)cn1 as the compound, how does the “activity change, negative = cytotoxicity” value read?
**A.** 7.12% (inactive)

**Q.** With O=C(c1ccccc1F)N1CC[C@@H]2[C@H](CO)Nc3ccc(Br)cc3[C@@H]21 as the compound, how does the “activity change, negative = cytotoxicity” value read?
**A.** -16% (inactive)

**Q.** With COC(=O)C[C@H]1CC[C@@H]2[C@H](COC[C@@H](O)CN2C(=O)Nc2cccc(F)c2)O1 as the compound, how does the “activity change, negative = cytotoxicity” value read?
**A.** -0.606% (inactive)

**Q.** Which “activity change, negative = cytotoxicity” value does the source give for CO[C@H]1CN(C)C(=O)c2ccc(NC(C)=O)cc2OC[C@@H](C)N(C(=O)c2ccc(F)cc2)C[C@H]1C here?
**A.** 21.7% [at 12 µM] (inactive)

**Q.** Which “activity change, negative = cytotoxicity” value does the source give for O=C(c1ccncc1)N1CC[C@@H]2[C@H](CO)Nc3ccc(Br)cc3[C@@H]21 here?
**A.** -1.15% (inactive)

**Q.** For CC(=O)O[C@]1(C(C)=O)CC[C@H]2[C@@H]3C=C(C)C4=CC(=O)CC[C@]4(C)[C@H]3CC[C@@]21C, which “activity change, negative = cytotoxicity” value is on record?
**A.** -26.5% (inactive)

**Q.** With Nc1cc(C(=O)O)ccc1Nc1ccccc1 as the compound, how does the “activity change, negative = cytotoxicity” value read?
**A.** -21.4% (inactive)

**Q.** For O=C(c1cccc(F)c1)N1CC[C@@H]2[C@H](CO)Nc3ccc(-c4cccc(F)c4)cc3[C@@H]21, which “activity change, negative = cytotoxicity” value is on record?
**A.** 17.2% (inactive)

**Q.** With CC(Oc1cc2oc(=O)c3c(c2cc1Cl)CCC3)C(=O)NCc1cccnc1 (stereo unspecified) as the compound, how does the “activity change, negative = cytotoxicity” value read?
**A.** -5.88% (inactive)

**Q.** With CC(=O)c1ccc(N2CCN(C(=O)c3ccc(Br)cc3)CC2)c(F)c1 as the compound, how does the “activity change, negative = cytotoxicity” value read?
**A.** 40% (inactive)

**Q.** Which “activity change, negative = cytotoxicity” value does the source give for O=C(Nc1ccc2snnc2c1)N1CCN(c2ccccc2)CC1 here?
**A.** 18.5% (inactive)

**Q.** With CCOC(=O)c1ccc(N2C(=O)c3n[nH]c(C)c3C2c2ccc(OC)c(OC)c2)cc1 (stereo unspecified) as the compound, how does the “activity change, negative = cytotoxicity” value read?
**A.** -12.5% (inactive)

**Q.** For O=C(Nc1ncc2c(n1)CC(c1ccco1)CC2=O)c1ccco1 (stereo unspecified), which activity change, negative = cytotoxicity is on record?
**A.** 20% [at 6 µM] (inactive)

**Q.** For CN1c2ccc(-c3cccc(F)c3)cc2[C@H]2[C@H](CCN2C(=O)C2CCOCC2)[C@H]1CO, which “activity change, negative = cytotoxicity” value is on record?
**A.** 20.7% (inactive)

**Q.** For Nn1c(SC/C=C/c2ccccc2)nnc1-c1cccnc1, which “activity change, negative = cytotoxicity” value is on record?
**A.** -7.17% (inactive)

**Q.** For O=C(O)CSc1ncnc2scc(-c3ccc(Br)cc3)c12, which “activity change, negative = cytotoxicity” value is on record?
**A.** -12.5% (inactive)
